Measurements published in the supplement of paper PMC12819154, “High-throughput peptide-centric local stability assay extends protein–ligand identification to membrane proteins, tissues and bacteria” (Nature Structural & Molecular Biology, 2025).

compound: Nc1ncnc2c1ncn2[C@@H]1O[C@H](COP(=O)(O)OP(=O)(O)OP(=O)(O)O)[C@@H](O)[C@H]1O [adenosine 5'-triphosphate]; assay: log2 fold change of tryptic peptide abundance, ligand vs vehicle (limited proteolysis) (log2 ratio); higher = more trypsin-susceptible (destabilized); settings: ligand concentration: 5 mM; sample: E. coli desalted lysate; replicate design: treated before aliquoting
Procedure: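 HT-PELSA: desalted E. coli K-12 BW25113 lysate (with 12 mM MgCl2) incubated with 5 mM ATP (pH 7) or water for 30 min at 25 C, then a 4 min trypsin pulse at 22 C. Peptides were quantified by DIA-MS (4 replicates). Value is the peptide log2 fold change (treated/control); negative = stabilized. Scale: negative = ligand-stabilized region.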
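Also: lysate desalted by size exclusion to strip endogenous ATP, peptide intensities built from DIA-NN precursor signals, and peptides missing any value discarded before comparison.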

UniProt P69829, sequence (P69829 whole entry): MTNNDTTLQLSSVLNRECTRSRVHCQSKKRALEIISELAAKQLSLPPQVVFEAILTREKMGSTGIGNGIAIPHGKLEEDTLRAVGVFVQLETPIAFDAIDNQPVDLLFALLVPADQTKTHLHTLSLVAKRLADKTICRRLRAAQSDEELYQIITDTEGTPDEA
UniProt P77522, sequence (P77522 whole entry): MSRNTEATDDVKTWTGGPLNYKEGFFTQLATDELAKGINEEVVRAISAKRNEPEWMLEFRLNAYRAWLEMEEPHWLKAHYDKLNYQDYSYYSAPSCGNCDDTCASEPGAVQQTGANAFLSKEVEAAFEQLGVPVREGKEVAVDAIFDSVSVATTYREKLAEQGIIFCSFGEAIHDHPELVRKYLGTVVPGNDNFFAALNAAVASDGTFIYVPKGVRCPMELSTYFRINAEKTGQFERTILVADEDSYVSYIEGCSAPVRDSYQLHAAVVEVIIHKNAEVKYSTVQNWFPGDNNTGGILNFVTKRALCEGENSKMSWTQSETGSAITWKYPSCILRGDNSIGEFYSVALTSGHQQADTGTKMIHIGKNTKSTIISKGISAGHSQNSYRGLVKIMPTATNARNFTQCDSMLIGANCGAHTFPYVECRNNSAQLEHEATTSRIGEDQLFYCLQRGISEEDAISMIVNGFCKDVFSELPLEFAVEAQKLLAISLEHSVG
UniProt P46887, sequence (P46887 whole entry): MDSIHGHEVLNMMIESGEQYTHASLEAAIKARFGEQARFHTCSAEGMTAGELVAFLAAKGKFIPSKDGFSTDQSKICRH
UniProt P00888, sequence (P00888 whole entry): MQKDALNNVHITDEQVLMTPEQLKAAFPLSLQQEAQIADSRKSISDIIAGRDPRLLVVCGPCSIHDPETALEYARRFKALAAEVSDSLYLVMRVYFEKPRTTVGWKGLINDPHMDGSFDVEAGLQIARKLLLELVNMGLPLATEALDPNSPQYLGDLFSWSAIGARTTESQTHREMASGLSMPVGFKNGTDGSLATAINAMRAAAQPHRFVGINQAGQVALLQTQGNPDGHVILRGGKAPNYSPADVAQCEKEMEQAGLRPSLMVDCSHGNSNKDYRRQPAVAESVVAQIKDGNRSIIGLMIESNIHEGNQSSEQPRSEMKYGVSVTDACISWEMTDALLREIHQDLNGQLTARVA
UniProt P30750, sequence (P30750 whole entry): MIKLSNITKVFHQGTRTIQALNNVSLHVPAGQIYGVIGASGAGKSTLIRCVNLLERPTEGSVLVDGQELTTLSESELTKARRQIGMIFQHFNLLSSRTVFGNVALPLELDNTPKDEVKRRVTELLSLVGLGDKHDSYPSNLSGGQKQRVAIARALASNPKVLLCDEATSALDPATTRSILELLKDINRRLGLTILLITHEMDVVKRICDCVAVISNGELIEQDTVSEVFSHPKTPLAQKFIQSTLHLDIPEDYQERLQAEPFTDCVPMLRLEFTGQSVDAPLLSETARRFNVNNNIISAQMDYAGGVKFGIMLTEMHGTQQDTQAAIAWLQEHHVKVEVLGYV
UniProt P76046, sequence (P76046 whole entry): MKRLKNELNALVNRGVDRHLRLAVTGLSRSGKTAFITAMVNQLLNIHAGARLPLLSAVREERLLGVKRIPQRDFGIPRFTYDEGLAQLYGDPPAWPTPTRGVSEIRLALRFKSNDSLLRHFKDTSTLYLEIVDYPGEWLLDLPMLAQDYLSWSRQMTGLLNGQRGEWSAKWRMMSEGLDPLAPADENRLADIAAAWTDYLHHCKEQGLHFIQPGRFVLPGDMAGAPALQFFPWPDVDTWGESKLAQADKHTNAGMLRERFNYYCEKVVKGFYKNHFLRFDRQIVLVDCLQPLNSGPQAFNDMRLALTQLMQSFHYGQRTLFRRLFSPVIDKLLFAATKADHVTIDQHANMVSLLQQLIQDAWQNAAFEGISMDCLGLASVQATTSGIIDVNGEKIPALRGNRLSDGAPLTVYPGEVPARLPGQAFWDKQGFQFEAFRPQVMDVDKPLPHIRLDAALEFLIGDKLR
UniProt P76034, sequence (P76034 whole entry): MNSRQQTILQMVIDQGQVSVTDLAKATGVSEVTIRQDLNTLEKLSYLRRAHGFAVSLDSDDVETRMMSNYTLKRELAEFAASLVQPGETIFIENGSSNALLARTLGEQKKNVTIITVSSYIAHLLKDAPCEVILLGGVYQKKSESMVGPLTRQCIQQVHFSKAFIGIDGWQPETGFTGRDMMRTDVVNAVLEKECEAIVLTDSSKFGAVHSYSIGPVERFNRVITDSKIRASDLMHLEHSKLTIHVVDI
UniProt P23331, sequence (P23331 whole entry): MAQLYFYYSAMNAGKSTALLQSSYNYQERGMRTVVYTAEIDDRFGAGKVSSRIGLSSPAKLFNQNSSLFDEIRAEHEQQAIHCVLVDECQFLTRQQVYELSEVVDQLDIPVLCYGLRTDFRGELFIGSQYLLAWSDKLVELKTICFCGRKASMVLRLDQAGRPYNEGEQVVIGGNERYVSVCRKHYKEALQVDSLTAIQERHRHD

Target | log2 fold change
UniProt P76046 (peptide sequence: RLKNELNALVNR, peptide start residue: 3) | 0.559
UniProt P77522 (peptide sequence: IMPTATNAR, peptide start residue: 392) | 1.07
UniProt P30750 (peptide sequence: TVFGNVALPLELDNTPKDEVKR, peptide start residue: 98) | 0.668
UniProt P69829 (peptide sequence: EKMGSTGIGNGIAIPHGKLEEDTLR, peptide start residue: 58) | 0.37
UniProt P00888 (peptide sequence: LLVVCGPCSIHDPETALEYARR, peptide start residue: 55) | 0.547
UniProt P46887 (peptide sequence: GKFIPSKDGFSTDQSK, peptide start residue: 60) | 0.606
UniProt P23331 (peptide sequence: TVVYTAEIDDR, peptide start residue: 33) | -1.64
UniProt P76034 (peptide sequence: DAPCEVILLGGVYQKK, peptide start residue: 127) | -0.81
